The whole screen tested about 330,000 compounds, of which about 1,400 (0.42%) were called active. Only a selection was taken, and actives are over-represented in it overall. Values without a mark were called inactive.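 The calls were made as follows: active = plate passing quality check with inhibition over a set limit, or well fluorescence over plate mean plus 4 SD; inactive = the rest.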
Assay: inhibitors of Candida efflux pumps in yeast, primary screen, S. cerevisiae, Nile Red, multiplex (AID 485275);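 also: Nile Red retained in pooled yeast measured as flow cytometry median fluorescence; 0% = buffer negative control and 100% = Enniatin B positive control; higher means more Nile Red kept so more efflux inhibition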
Conditions: S. cerevisiae Candida pump triplex, at 10 µM, hits give high values

Compound | inhibition
Clc1ccc2nc3c(c(-c4ccccc4)c2c1)CNCC3 | -0.17%
c1cc2c(cc1CCNC1CCCCCC1)OCO2 | 0.08%
CCN(CC)c1ccc([N+](=O)[O-])c2cccnc12 | 1.08% (active)
COC(=O)C1=C(c2ccc(Cl)c(C(F)(F)F)c2)C[C@@H]2CC[C@H]1N2C(=O)NC1CC1 | -0.03%
CCN1CC2C3CCC(C)(O3)C2C1 (stereo not given) | -0.18%
Cc1ccc(-n2c(-c3ccc([N+](=O)[O-])cc3)nc3ccccc3c2=O)cc1 | -0.08%
CN(c1ccccc1)c1ccc([N+](=O)[O-])c2nonc12 | -0.18%
C/C(=N/O)c1ccc2ccc3ccccc3c2c1 | 0.16%
O=[N+]([O-])c1cnc2ccc3ccccc3c2c1 | 0.41% (active)
CN1CCC(N(C)Cc2cccnc2)CC1 | 0.12%

Reference: PubChem BioAssay AID485275 (NMMLSC, 2010)
